From PubChem
Sfp inh: qHTS Assay for Inhibitors of Bacillus subtilis Sfp phosphopantetheinyl transferase (PPTase); AID 1490, 2009; Biochemical Sfp PPTase activity, qHTS; hit rate 3.5% among 310,000; Potency, µM, inactives show largest response in the series, negative = inhibition, actives largely listed as inhibitors;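 note: the enzyme is Sfp with the accession as filed and its product quenches rhodamine fluorescence; 0% = enzyme reaction without inhibitor and -100% = no enzyme wells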
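Sfp 15 nM + cpd, 15 min RT; start w/ rhodamine-CoA 5 uM, BHQ-2-YbbR 12.5 uM (final); 50 mM Hepes pH 7.6, 10 mM MgCl2, 0.01% NP-40, 0.01% BSA; read 525/598 nm at 0 and 30 min.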
GCN5L2 inh: qHTS Assay for Inhibitors of GCN5L2 | GCN5L2 HAT assay, ThioGlo1 CoA-SH fluorescence | Potency, µM (titrated, usually from 58.9 µM), without a hit: at the top dose activity change, negative = inhibition, hits mostly inhibitors | hit rate 0.21% among 390,000 | Histone acetyltransferase KAT2A (Homo sapiens), Q92830; note: % is set by controls: 0 for no effect and ±100 for the full control effect
Target sequence (Q92830 whole entry, looked up): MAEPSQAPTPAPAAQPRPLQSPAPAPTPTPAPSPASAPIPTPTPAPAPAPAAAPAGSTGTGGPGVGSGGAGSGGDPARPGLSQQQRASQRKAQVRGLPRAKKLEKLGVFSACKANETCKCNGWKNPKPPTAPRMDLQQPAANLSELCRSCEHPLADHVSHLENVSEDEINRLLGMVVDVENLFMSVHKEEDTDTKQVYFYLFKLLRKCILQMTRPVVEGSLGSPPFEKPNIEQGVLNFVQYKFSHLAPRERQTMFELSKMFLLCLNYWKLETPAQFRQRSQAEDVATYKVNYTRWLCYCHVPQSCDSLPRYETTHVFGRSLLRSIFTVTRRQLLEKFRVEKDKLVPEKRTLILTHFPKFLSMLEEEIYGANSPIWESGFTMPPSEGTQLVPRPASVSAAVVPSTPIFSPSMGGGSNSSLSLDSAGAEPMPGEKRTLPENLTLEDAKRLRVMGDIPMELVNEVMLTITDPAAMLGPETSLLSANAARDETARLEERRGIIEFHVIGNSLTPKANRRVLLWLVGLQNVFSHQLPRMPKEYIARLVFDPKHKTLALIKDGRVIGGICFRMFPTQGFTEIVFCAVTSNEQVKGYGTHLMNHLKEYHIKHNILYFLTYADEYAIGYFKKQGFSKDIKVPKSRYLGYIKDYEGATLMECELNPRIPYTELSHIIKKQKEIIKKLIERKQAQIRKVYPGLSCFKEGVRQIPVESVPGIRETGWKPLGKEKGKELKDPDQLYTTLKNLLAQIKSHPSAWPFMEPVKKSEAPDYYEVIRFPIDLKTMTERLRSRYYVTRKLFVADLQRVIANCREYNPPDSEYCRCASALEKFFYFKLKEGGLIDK
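Fluorescence readout, Ex340nm/Em540nm: ThioGlo1 (50uM final) reacts with free CoA thiol released as 20nM GCN5L2 acetylates H3(1-25) peptide (75uM) using acetyl-CoA (70uM). Compound and enzyme sat 15 min beforehand; 20 min room-temperature reaction.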
Epigenetic derep: Quantitative High-Throughput Screen for Regulators of Epigenetic Control; Potency, µM (series often up to 53.9 µM), without a hit: top-dose GFP activation, most hits filed as activators; hit rate 0.2% among 280,000; murine LDR cells, GFP reporter derepression, 30 h; note: % of control where 0% means no effect; nearly all actives have a fitted effect of over 60% in size
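Reporter derepression read as number of fluorescent GFP-positive objects, 20-120 um in size, counted by laser-scanning cytometer. Mouse LDR line with an epigenetically silenced CMV-GFP locus; compound incubation 30 h, 37 C.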
NPSR antagonist: qHTS Assay for Antagonists of the Neuropeptide S Receptor: cAMP Signal Transduction; Q6W5P4; CHO-NPSR cells, cAMP TR-FRET, antagonist mode; Potency, µM (highest dose often 38.3 µM), inactives show top-dose activity change, negative = inhibition, usual class: inhibitors; hit rate 1% among 220,000; AID 1461, 2008; note: % is set by controls: 0 for no effect and ±100 for the full control effect; nearly all actives have a fitted effect of over 50% in size
IMPase Li inh: qHTS Assay for Identifying the Cell-Membrane Permeable IMPase Inhibitors: Potentiation with Lithium; CHO-M1 cells, IP1 TR-FRET (IP-One), carbachol + lithium; Potency, µM (doses to about 59.4 µM), inactives show at the highest dose activity, negative = IMPase inhibition, hits mostly inhibitors; hit rate 0.35% among 210,000;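 note: IP1 builds up when IMPase is blocked and the TR-FRET signal falls; plate controls were basal vehicle for no effect and high inhibitor control for full effect; nearly all actives have a fitted effect of over 50% in size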
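Test compounds were applied to CHO-M1 cells previously cultured for 16–30 h at 2000 per well. A small lithium amount accompanied them; after 30 min at 37C, IP1 was quantified by TR-FRET.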
KDM4E inh: qHTS Assay for Inhibitors of Human Jumonji Domain Containing 2E (JMJD2E); hit rate 1.6% among 230,000; Potency, µM (titrated, usually from 57.1 µM), for the others: at the highest dose activity change, negative = inhibition, usual class: inhibitors; JMJD2E catalytic domain, FDH-coupled NADH fluorescence (FDH is formaldehyde dehydrogenase); Lysine-specific demethylase 4E (Homo sapiens), B2RXH2; active = well fitted inhibition curve with a large enough effect, not every such curve was filed as active; inconclusive = small, poorly fitted or top-dose-only effect, or another doubt; inactive = no such curve, though single readings can be large or run the other way;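 note: 0% = wells with enzyme and -100% = buffer wells without enzyme; nearly all actives have a fitted effect of over 50% in size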
An asterisk follows results filed as active; ? = inconclusive; · = not tested or not shown; ! = not active in a repeat; [ ] = dose if it differs, or a comment. An excerpt weighted towards active compounds, which were near 3.6% of everything screened. Unless noted, calls come from the whole dose curve; as a rule, active = well fitted curve in the direction sought with a large enough effect; inconclusive = small, poorly fitted or top-dose-only effect, or another doubt; inactive = no such curve, though single readings can be large; an effect the other way counts as inactive or inconclusive. Potency is the fitted concentration of half-maximal effect.

SMILES	Sfp inh	GCN5L2 inh	Epigenetic derep	NPSR antagonist	IMPase Li inh	KDM4E inh
O=CN/C=C/c1cc(O)ccc1O	14µM*	-13%	1%	59%	·	?
CS(=O)(=O)c1nc(-c2ccccc2)cc(C(F)(F)F)n1	-7%	-3%	1%	10µM*	19%	-26%
Cc1c(N=C2C=CC(=O)c3ccccc32)c(=O)n(-c2ccccc2)n1C	18µM*	-20%	0%	10µM*	32%	?
Cc1cnc(CNc2nc(-c3ccc(C(=O)N(C)C)cc3)nc3ccccc23)cn1	-13%	-14%	-3%	·	0%	?
COc1ccc(-c2cc3ncc(C)n3c(Nc3ncccc3C(N)=O)n2)cc1OC	·	-15%	·	·	·	·
Cc1ccc(-c2cc(-c3ccc4c(c3)OCO4)c(C#N)c(N)n2)o1	10µM*	?	-4%	?	5%[38.3 µM]	?
Cc1c(Cl)c(C(=O)NNC(=S)Nc2ccc(F)cc2)nn1C	13%	-12%	0%	-4%	7%	20µM*
Cc1ccc(Nc2nc(OC(C(F)(F)F)C(F)(F)F)nc(N3CCOCC3)n2)cc1	32%	-3%	-1%	?	19%[38.3 µM]	10%
COc1ccc(S(=O)(=O)N2CCC(N3CCCCC3)CC2)cc1	?	29%	-3%	-1%[46.1 µM]	-13%[38.3 µM]	-28%
O=C(O)/C=C/C(=O)Nc1ccccc1C(=O)Nc1ccccc1	79µM*	-9%	0%	6%[46.1 µM]	19%[38.3 µM]	-25%
Cc1ccccc1/C=N/NC(=O)Cn1cnc([N+](=O)[O-])n1	2%	-8%[0.501 µM]	-1%	-20%[46.1 µM]	1%[38.3 µM]	-2%
CO[C@@H]1COC(=O)C/C=C\[C@H](C)COC(=O)[C@H](C)NC(=O)C/C=C\[C@H]1C	-11%	·	0%[10.1 µM]	·	·	·
COc1ccc(C)cc1NC(=O)CN1CCN(C/C=C/c2ccccc2)CC1	89µM*	2%	0%	-20%[46.1 µM]	36%[38.3 µM]	-4%
CCSc1nccc(-c2nn(-c3ccc(C)cc3)ccc2=O)n1	7%	-5%	1%	5%[46.1 µM]	24%[38.3 µM]	?
c1ccc2[nH]c(CSc3ncnc4c3oc3ccccc34)nc2c1	12%	40µM*	1%	10%[46.1 µM]	?	-9%
CC(=O)Nc1ccc(C(=O)/C=C/c2ccco2)cc1	13µM*	5%	0%	-2%	2%	?
C=C(C)C(O)C(CC/C=C(\C)C(=O)OCC)OC (stereo unspecified)	-1%	·	0%[10.1 µM]	·	·	·
CC(C)N(C(C)C)S(=O)(=O)c1ccc(NN)nc1	79µM*	-19%	3%	19%	·	?
N=C1C2=C3Sc4ccccc4N3CCCC2=NN1c1cccc(S(=O)(=O)O)c1	89µM*	1%	0%	-25%	·	?
Cc1[nH]c2ccccc2c1/C=N/n1cnnc1	1%	-5%	0%	-17%[46.1 µM]	8%[38.3 µM]	1%
COC(=O)C1C(O)C(C)C(O)C(C)(O)/C=C\C=C(/C)C(=O)Nc2c(C)c(OC(C)=O)c3c(c2O)C(=O)C(C)=C2OCOC(=C23)/C(C)=C/C(C)(O)C(O)C(C)C1O (stereo unspecified)	?	2%	-1%	4%	·	3.2µM*
CC(C)NC(=O)c1cc(-c2ccco2)nn1-c1ccc(Cl)cc1	10µM*	?	0%	-28%[46.1 µM]	-6%[38.3 µM]	-26%
COc1cc(OC)cc(-c2nc(-c3ccccc3OC)no2)c1	-11%	-12%	0%	3%	?	2%
Cc1ccc(CCNC(=O)CCc2cn(Cc3ccccc3C)c3ccccc23)cc1	·	-8%	7%	·	·	·
Cc1nnc(SCC(=O)Nc2cccc(C(F)(F)F)c2)n1Cc1ccco1	40µM*	-18%	-3%	4%[46.1 µM]	2%[38.3 µM]	9%
SMILES	Sfp inh	GCN5L2 inh	Epigenetic derep	NPSR antagonist	IMPase Li inh	KDM4E inh
Cc1nc2c(s1)sc1ccccc12	13%	-14%	2%	20%[46.1 µM]	5%[38.3 µM]	5%
C(=N\Nc1nc2ccccc2[nH]1)/c1ccccc1	-8%	-7%	2%	17%	11%	-2%
O=C(NNc1nc(-c2ccccc2)cs1)c1cccs1	?	2%	0%	2%	·	?
CCSC1=C(C#N)C(c2ccc(OC)c(OC)c2)CC(=O)N1 (stereo unspecified)	16%	-1%	0%	-6%[46.1 µM]	26%[38.3 µM]	13%
S=C(Nc1ccccc1)Nn1cnnc1	13µM*	-16%	0%	18%	-3%	-2%
Nc1ccc(S(=O)(=O)O)cc1	·	·	·	·	13%	·
O=C(CNC(=O)c1ccc(F)cc1)N/N=C/c1cc(Br)ccc1OC(=O)/C=C/c1ccco1	25µM*	-24%	2%	-22%	·	-15%
Cc1ccc(S(=O)(=O)CC#CCOC(=O)c2ccc([N+](=O)[O-])cc2)cc1	50µM*	-25%	?	-11%[46.1 µM]	14%[38.3 µM]	2%
COc1ccccc1NS(=O)(=O)c1cc(NC(=O)C2CCCC2)ccc1N1CCOCC1	20µM*	-3%	-2%	-40%	7%	-18%
S=C(NCc1cccnc1)Nc1ccc(Oc2ccccc2)cc1	40µM*	-19%	-2%	-3%	14%	?
CCNC(=S)NC(=NCc1cccnc1)Nc1nc(C)cc(C)n1	25µM*	-4%	·	·	·	·
CCNc1ncc2nc(-c3ccc(Cl)cc3)c(=O)n(-c3ccc(OC)cc3)c2n1	31%	-11%	·	·	1%	·
Cc1ccsc1/C=C/C1=Cc2c(sc(NC(=O)CSc3n[nH]c(N)n3)c2C#N)C(C)(C)C1	40µM*	0%	-3%	-27%[46.1 µM]	-7%[38.3 µM]	2%
CCCC(=O)NC(c1cccs1)c1cc([N+](=O)[O-])c2cccnc2c1O (stereo unspecified)	2.5µM*	20%	-1%	-7%	2%	10µM*
O=C(CC(Nc1cccc(Cl)c1Cl)C(=O)OCC(=O)c1cccs1)c1ccccc1 (stereo unspecified)	56µM*	-37%	-1%	-35%	8%	-6%
